# Measurements: PubChem BioAssay AID463173 (ICCB-Longwood Screening Facility, Harvard Medical School, 2010)
# Hit rate of the full screen: of about 52,000 compounds, about 1,700 (3.3%) were called active. Rule as the data show it: active = survival mostly below about 52% (no sharp cut-off); inactive = mostly above about 56%. Many of the other results were omitted from the sample, so actives are more common in it than they were.
# Test system: Wild type
# Assay: S. aureus survival, RN4220 and DeltatarO strains – OD600, teichoic acid synthesis inhibitors, primary screen (AID 463173)
# Conditions: S. aureus RN4220 wild type/DeltatarO growth, OD600, 18 h, stronger effect = lower value, screened at 18.75 µg/mL (by protocol)
row,Compound,survival
1,CCOc1cc(C(=O)OCc2cc(=O)n3c(C)csc3n2)cc(OCC)c1OCC,-3% (active)
2,CC(CNC(=O)c1csc2c1CCCCC2)c1ccccc1 (stereo not given),0% (active)
3,CCN1CCN(CCCNC(=O)c2ccc3c(c2)sc2nc(-c4ccc(C)cc4)cn23)CC1,29% (inactive)
4,Cc1ccc(-n2c(=O)[nH]c3cc(C(=O)NCCc4ccccc4)ccc3c2=O)cc1,85% (inactive)
5,CCc1ccc(-n2c(SCc3ccccc3F)nc3[nH]ncc3c2=O)cc1,93% (inactive)
6,CCOc1cccc(C2c3c(oc4cc(C)c(C)cc4c3=O)C(=O)N2c2nc(C)c(C)s2)c1 (stereo not given),71% (inactive)
7,CCOc1ccc(C(=O)N(C)CC2COc3ccccc3O2)cc1 (stereo not given),98% (inactive)
8,Nc1nc2nc(-c3ccccc3)cc(=O)n2[nH]1,59% (inactive)
9,O=C1CC(c2ccc3c(c2)OCO3)CC2=C1C(c1ccncc1)Nc1ccccc1N2 (stereo not given),81% (inactive)
10,CC1=C(C(=O)Nc2ccccc2)C(c2ccncc2)n2nc(SCc3ccccc3F)nc2N1 (stereo not given),106% (inactive)
11,CN(C)c1ccc(CNC(=O)CCCN2C(=O)CCn3nc(-c4cn(C)c5ccccc45)cc32)cc1,-1% (active)
12,COc1ccc(-c2cc3ncc(C(=O)c4cc([N+](=O)[O-])ccc4O)cn3n2)cc1,58% (inactive)
13,CC1CCN(S(=O)(=O)c2ccc3c(ccc(=O)n3CC(=O)NCc3ccccc3)c2)CC1,22% (inactive)
14,Cc1ccc(Nc2ncnc3c2nc2n3CCCC2)c(Br)c1,111% (inactive)
15,COc1ccc(-c2nc(Cn3c(SCc4cccc(Cl)c4)nc4ccncc43)c(C)o2)cc1,132% (inactive)
16,Cc1[nH]c2ccccc2c1C1(O)C(=O)N(Cc2ccccc2)c2ccc(Br)cc21 (stereo not given),14% (active)
17,O=C(/C=C\c1ccco1)Oc1cccc2cccnc12,1% (active)
18,Cc1cccc(CSc2nc3c(c(=O)[nH]2)CCC3)c1,78% (inactive)
19,COc1ccc(OC)c(-n2cnc3cc(C(=O)NC4CCCC4)ccc32)c1,72% (inactive)
20,CCOC(=O)Cn1c(=O)n(-c2ccccc2OC)c2nc(-c3cccc(F)c3)nc(C(N)=O)c21,57% (inactive)
21,CCOC(=O)c1cc(-c2ccccc2)n(CC(=O)Nc2cc(Cl)c(OC)cc2OC)c1C,128% (inactive)
22,Cn1cc(CN(C(=O)Nc2ccccc2)C2CCCCC2)c2ccccc21,-1% (active)

row,Compound,survival
1,Cc1ccc(Nc2nc3ccccc3c3nncn23)c(Cl)c1,132% (inactive)
2,COc1ccccc1N1CCN(c2nc3ccc(C)cc3nc2-n2nc(C)cc2C)CC1,0% (active)
3,COc1ccc(OC)c(NC(=O)c2cc3c(=O)oc4ccccc4c3s2)c1,103% (inactive)
4,CC(C)(C)OC(=O)N1CCC(c2c(C(=O)NCc3cccc(Cl)c3)cnn2-c2ccc(F)cc2)CC1,78% (inactive)
5,CCOc1ccc(-n2c(C)nc3cc(C(=O)NC4CCCC4)ccc32)cc1,67% (inactive)
6,CC1=C(C(=O)OCC2CCCCC2)C(c2cccc(Cl)c2Cl)CC(=O)N1 (stereo not given),76% (inactive)
7,COc1ccc(OC)c(S(=O)(=O)NCCc2csc(-c3cccc(F)c3)n2)c1,135% (inactive)
8,COc1cccc(C2C=C(c3ccc(C)cc3)Nc3c(C(=O)Nc4ccc(F)cc4)cnn32)c1OC (stereo not given),-3% (active)
9,O=C(c1noc2c1CCCCC2)N1CCN(c2cccc(Cl)c2)CC1,73% (inactive)
10,CCCCNC(=O)CSc1c2c(nc3ccc(Cl)cc13)CCCC2,66% (inactive)
11,CSc1oc(-c2ccc(F)cc2)nc1S(=O)(=O)c1ccc(Br)cc1,54% (inactive)
12,CCCCn1c(NCc2ccc(N(C)C)cc2)nc2ccccc21,70% (inactive)
13,CN(c1ncnc2c1c(-c1ccccc1)cn2-c1cccc(Cl)c1)C1CCCCC1,89% (inactive)
14,CCOC(=O)c1c(NC(=O)c2ccc(OC)cc2)sc2c1CCCCC2,7% (active)
15,CCn1c2ccccc2c2cc(CN3CCN(Cc4ccccc4F)CC3)ccc21,4% (active)
16,c1ccc(N2CCN(Cc3nnc(-c4ccc5c(c4)OCO5)o3)CC2)cc1,81% (inactive)
17,CCc1ccc(NC(=O)c2cc3nc(-c4ccc(C)cc4)cc(C(F)(F)F)n3n2)cc1,60% (inactive)
18,Cc1ccc(NS(=O)(=O)c2ccc3nc(-c4ccccc4)[nH]c3c2)c(Br)c1,63% (inactive)
19,Cc1ccc(NC(=O)Cn2cc(C(=O)C3CCCCC3)c3ccccc32)cc1,87% (inactive)
20,COC(=O)c1ccc(NC(=O)CC2C(=O)N(c3ccccc3)C(=O)N2Cc2ccc(F)cc2)cc1 (stereo not given),14% (active)
21,COc1cc(-c2nc(-c3ccc4c(c3)[nH]c(=O)n4C)no2)cc(OC)c1OC,83% (inactive)
22,CCc1ccc(S(=O)(=O)NCc2cccn2Cc2cccc(C)c2)cc1,71% (inactive)

row,Compound,survival
1,NC(=O)CSc1oc(-c2ccco2)nc1S(=O)(=O)c1ccc(Cl)cc1,68% (inactive)
2,Cc1[nH]n2c(=O)cc(-c3ccccc3Cl)nc2c1-c1ccccc1,-13% (active)
3,O=C(NCc1ccccc1Cl)c1ccc2oc(=O)n(Cc3ccccc3)c2c1,81% (inactive)
4,CC1CCN(S(=O)(=O)c2ccc3c(c2)c(=O)c(C(=O)N2CCN(c4cccc(Cl)c4)CC2)cn3C)CC1,94% (inactive)
5,Cc1ccc(CCNC(=O)c2ccc(CSCc3ccccc3Cl)o2)cc1,72% (inactive)
6,CC(C(=O)NCC1CCCO1)N(C(=O)c1snc(C(N)=O)c1N)c1cccc(F)c1 (stereo not given),101% (inactive)
7,CC(C)c1ccc(S(=O)(=O)Nc2ccc(O)c(Sc3nc4ccccc4s3)c2)cc1,0% (active)
8,COc1ccccc1N1CCN(c2cc(C)nc3nc(-c4ccc(Cl)cc4)nn23)CC1,78% (inactive)
9,COc1ccc2c(c1)c1c(c(=O)n(-c3cccc(C)c3)c(=O)n1CC(=O)N1CCCC1)n2C,82% (inactive)
10,CCOc1ccccc1NC(=O)CSc1nc(-c2cccs2)cc(C(F)(F)F)n1,83% (inactive)
11,COc1ccc(NC(=O)Cn2c(=O)n(-c3ccccc3)c(=O)c3ccc(C(=O)NCc4ccc5c(c4)OCO5)cc32)cc1,154% (inactive)
12,COCCCNC(=O)CCn1c(=O)c2ccccc2n(CC(=O)Nc2c(C)cc(C)cc2C)c1=O,84% (inactive)
13,Cc1ccc(-c2nc3ncccc3o2)cc1NC(=O)COc1ccc(C(C)C)cc1,11% (active)
14,NC(=O)c1ccccc1NC(=O)c1ccc(-c2ccc(Br)cc2)o1,95% (inactive)
15,O=S(=O)(NCC(c1ccco1)S(=O)(=O)c1cccs1)c1ccc(F)c(C(F)(F)F)c1 (stereo not given),32% (inactive)
16,CCOC(=O)c1ccccc1NC(=O)Cn1c(=O)n(Cc2ccccc2)c(=O)c2c(C)c(C)sc21,90% (inactive)
17,O=C(NCCCN1CCCCC1)c1ccc2c(c1)sc1nc(-c3ccc(F)cc3)cn12,43% (inactive)
18,CCN(C(=O)Cn1nc(Cc2cccnc2)c2ccccc2c1=O)c1cc(C)ccc1C,83% (inactive)
19,CCc1nnc(NC(=O)c2nc(S(=O)(=O)Cc3ccc(C)cc3)ncc2Cl)s1,57% (inactive)
20,Cc1ccc(Cn2cc(S(=O)(=O)c3cccc(C)c3)c(=O)c3cc(F)c(N4CCOCC4)cc32)cc1,82% (inactive)
21,O=C(Nc1cccc(Cl)c1)c1cc(-c2ccc3c(c2)OCCO3)on1,122% (inactive)
22,COc1cc(OC)c(NC(=O)c2nn(C)c3c2COc2ccccc2-3)cc1Cl,111% (inactive)

row,Compound,survival
1,O=C(NCCS(=O)(=O)N1CCN(c2ccc(F)cc2)CC1)c1cccc(C(F)(F)F)c1,72% (inactive)
2,Cc1ccc(OC(=O)c2cc(-c3ccc4c(c3)OCCO4)on2)cc1C,-7% (active)
3,O=C1CN(C(=O)c2ccccc2C(F)(F)F)C(c2ccccc2)c2cc(F)ccc2N1 (stereo not given),66% (inactive)
4,CC1CCCC(C)N1C(=O)c1ccccc1N (stereo not given),108% (inactive)
5,CCc1c(C)nc(SCc2nc(-c3ccccc3)no2)[nH]c1=O,118% (inactive)
6,COc1ccc2c(c1)c(=O)c(C(=O)c1ccc(F)cc1)cn2CC(=O)Nc1ccc2c(c1)OCO2,91% (inactive)
7,COc1ccc(CNC(=O)c2cc3c(=O)n(Cc4ccco4)ccc3nc2C)cc1,74% (inactive)
8,O=C(Nc1ccc(F)cc1F)c1cccc2c1C(=O)N(C1CCCCC1)C2,94% (inactive)
9,CCCCNC(=O)c1nn(-c2ccc(C)cc2)c(=O)c2c1c1ccccc1n2C,79% (inactive)
10,CCc1ccc(-n2nc3ccc(NC(=O)COc4ccc(OC)cc4)cc3n2)cc1,95% (inactive)
11,CCc1ccc(NC(=O)CSc2nc3c(sc4ccccc43)c(=O)n2CCCOC(C)C)cc1,80% (inactive)
12,COc1cccc(-c2ccc(-c3noc(-c4ccccc4Br)n3)c(OC)n2)c1,37% (inactive)
13,COc1ccc(/C=C\C(=O)NC2CC(=O)N(c3ccccc3)C2)cc1OC (stereo not given),134% (inactive)
14,Cc1ccnc(NC(=O)c2c(C)oc3ncn(CC(C)C)c(=O)c23)c1,69% (inactive)
15,Cc1cc(C)c(OCC(=O)Nc2cccc(-c3nc4ncccc4o3)c2)c(Br)c1,4% (active)
16,COc1cccc(N2CCN(C(=O)c3cnc4c(-c5ccccc5)c(C)nn4c3C)CC2)c1,76% (inactive)
17,CCc1nn(CC(=O)Nc2ccc(NC(C)=O)cc2)c(=O)c2cc3sccc3n12,86% (inactive)
18,CCOC(=O)c1ccc(CN(Cc2ccc(OC)cc2)S(=O)(=O)c2cccc(C(F)(F)F)c2)cc1,73% (inactive)
19,Cc1cccc(CC(=O)NC2CC(=O)N(c3ccccc3)C2)c1 (stereo not given),-6% (active)
